PubChem BioAssay (NCI)
Several values for one entry are separate records, joined by “and”; a condition that tells them apart may be missing. Identical values can stand only once. About 83,000 compounds went through this panel and 20% of them were active in at least one assay; those are over-represented in the sample as a whole.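 Method: cells in 96-well plates; compound added at one concentration; 48 h incubation; percent growth measured; values under 10 scored active.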 Activity calls are given as the source filed them.

What follows are molecules tested on SK-MEL-2 melanoma (assay: NCI-60 one-dose screen, 48 h (100 = growth as untreated, 0 = no growth, -100 = all killed)). Details: 10 µM.

| SMILES | growth |
| --- | --- |
| COc1ccc(C(=O)/C=C/c2ccc(OCc3cccc(C(F)(F)F)c3)c(OC)c2)cc1OC | 89.1% (inactive) |
| CCN(Cc1ccccc1)c1ccc(/C=C2\COc3ccccc3C2=O)cc1 | 102% (inactive) |
| COc1ccc(C(=O)/C=C/c2ccc(OCc3ccc(Cl)cc3)cc2)cc1OC | 98.3% (inactive) |
| CC(=O)/C=C/c1ccc(OCc2ccc(C(C)(C)C)cc2)cc1 | 91.5% (inactive) |
| O=C(/C=C/c1cccc(Oc2ccc(Cl)cc2)c1)c1ccccc1 | 109% (inactive) |
| CC(=O)/C=C/c1ccc(OCc2ccc(Cl)cc2)cc1 | 101% (inactive) |
| CC(=O)/C=C/c1ccc(N(CCO)Cc2ccc(C(C)(C)C)cc2)cc1 | 93.3% (inactive) |
| CC(=O)/C=C/c1ccc(N(C)Cc2ccc(C(C)(C)C)cc2)cc1 | 99.7% (inactive) |

Same assay, conditions: 10 µM unless noted

| SMILES | growth |
| --- | --- |
| CN(C)CCCn1c2nc(=O)[nH]c(=O)c-2nc2cc(Cl)c(Cl)cc21 | 112% (inactive) |
| C=C(CNCCc1ccc(O)cc1)[C@@H]1CC[C@]2(CO)CC[C@]3(C)[C@H](CC[C@@H]4[C@@]5(C)CCC(NCCc6ccc(O)cc6)C(C)(C)[C@@H]5CC[C@]43C)[C@@H]12 (some centres not stated) | -84.2% (active) |
| O=C1/C(=C/c2cn(-c3ccccc3)nc2-c2ccccc2)SC(=S)N1c1ccc(Cl)cc1 | 97.4% (inactive) |
| CCCNNC(=O)/C=C/c1ccc(CNCCc2c(C)[nH]c3ccccc23)cc1 | 13.7% [2.5 µM] (inactive) |
| C=CCNC(=O)Cc1c(-c2ccc(OC)cc2)oc2c(OC)c3c(c(OC)c12)OCO3 | 108% (inactive) |
| CC1=C2[C@@H](CC1)[C@]1(C)O[C@@](C(C)C)(C[C@H]1OC(=O)CO)[C@H]2OC(=O)C1CC1c1ccccc1 (some centres not stated) | 75.8% (inactive) |
| O=C([C@H]1C[C@H]1c1ccc(S(F)(F)(F)(F)F)cc1)N1CCN(c2cc(Cl)ccc2C(F)(F)F)CC1 | 91.7% (inactive) |
| O=C(Cc1ccc(F)cc1)c1ccccc1 | 114% (inactive) |
| COc1cc2cc(NCc3ccncc3)nc(C)c2cc1OC | 100% (inactive) |
| CN1Cn2c(ccc2C(F)(F)F)C(=O)CS1(=O)=O | 105% (inactive) |
| O=C1C=C(Nc2ccccc2)c2ncccc2C1=O | -66.8% (active) |
| C=C1C(=O)O[C@H]2[C@H]1CC/C(COC(=O)NCc1ccc(Cn3c(=O)sn(CCCI)c3=O)cc1)=C\CC[C@@]1(C)O[C@@H]21 | 68.5% (inactive) |
| COc1ccc(Cn2cc(C(=O)Nc3cccnc3Nc3ccccc3)nn2)cc1 | 107% (inactive) |
| NNCCc1ccccc1 | 100% (inactive) and 106% (inactive) |
| CCN(CC)CC#CCOC(=O)[C@]1(C)CCC[C@]2(C)c3ccc(C(C)C)cc3CC[C@@H]12 | 98.6% (inactive) |
| COc1cc2c(cc1OCCCOC1=C=C=C(c3ccc4c(c3)c3cc(-c5ccc(OCCCOc6cc7c(cc6OC)C(=O)N6CCC[C@H]6C=N7)cc5)ccc3n4S(=O)(=O)c3ccc(C)cc3)C=C1)N=C[C@@H]1CCCN1C2=O | -20.6% (active) |
| O=C(CCl)N(O)c1ccc(/C=C/c2ccccc2)cc1 | 88.1% (inactive) and 77.7% (inactive) |
| COc1cc(/C=C/C(=O)c2ccc(NC(=O)CSc3nnc(-c4cc(-c5ccccc5)nc5ccccc45)n3-c3ccccc3)cc2)cc(OC)c1OC | 100% (inactive) |
| Nc1[nH]nc(Nc2ccccc2)c1-c1nc2ccccc2s1 | 26.8% (inactive) |
| C[C@]12CCc3c(ccc4cc(O)ccc34)[C@@H]1C[C@H](O)[C@@H]2O | 125% (inactive) |
| Cn1cc(-c2csc(-c3cn(CCOC(N)=O)c4ccccc34)n2)c2cccnc21 | 84.8% (inactive) |
| C=C(CN1CC=CCC1)[C@@H]1CC[C@]2(COC(C)=O)CC[C@]3(C)[C@H](CC[C@@H]4[C@@]5(C)CC[C@H](O)C(C)(C)[C@@H]5CC[C@]43C)[C@@H]12 | 104% (inactive) |
| C/C=C(/C)C(=O)O[C@@H]1CC(C)(C)CC2C34OC(=O)[C@@]21CC[C@@]3(C)[C@]1(C)CCC2C(C)(C)C(=O)CC[C@]2(C)C1C[C@@H]4Cl (some centres not stated) | 103% (inactive) |
| CC1=CC=C(NC(=O)/C=C/c2ccccc2)CC1Nc1nccc(-c2cccnc2)n1 (configuration not stated) | 28.2% (inactive) |
| COc1ccc(-c2[nH]c3ccccc3c2-c2ccc(OC)cc2)cc1 | 64.6% (inactive) |
| CC[C@]12CN3CCc4c([nH]c5ccccc45)[C@@](C(=O)OC)(c4cc5c(cc4OC)N(C)[C@H]4[C@@](O)(C(=O)OC)[C@H](OC(C)=O)[C@]6(CC)C=CCN7CC[C@]54[C@@H]76)CC(C3)[C@H]1O2 (some centres not stated) | 31% (inactive) |
| CCCCC1=C(Br)C(=O)c2nc(C)ccc2C1=O | 109% (inactive) |
| Nc1ncc(-c2ccc3ncnc(N4CCc5ccc(Cl)cc54)c3c2)cc1C(F)(F)F | 14.1% (inactive) |
| COc1ccc(-c2nnc3n(C)c(=O)c4ccccc4n23)cc1O | 30.3% (inactive) |
